Four compounds from PubChem BioAssay (EPA / NIEHS) can be followed below.

Inconclusive results are not listed. Calls of active or inactive are those of the source. Rule for the calls, unless noted: active = hit-call score of the fitted dose curve at least 0.9, where 1 is the maximum; inactive = score below 0.9.

Experiment [1] in a line: ATG_RORE_CIS: Attagene CIS-FACTORIAL HepG2 Assay for human RAR-related Orphan Receptor Element (RORE) (AID 2282959). The note with it: HepG2 Attagene cis-factorial RORE reporter, mRNA; actives raise or lower the signal. In outline: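 HepG2 cells carrying transiently transfected cis-regulated reporter units; RORE-driven reporter mRNA quantified 24 h post-dosing by RT-PCR, 6-FAM primer extension, HpaI digestion and capillary electrophoresis. Bidirectional fit versus DMSO.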

Experiment [2] has as its target Transcription factor Sp1 (Homo sapiens) (UniProt P08047). Nature of the experiment: ATG_Sp1_CIS: Attagene CIS-FACTORIAL HepG2 Assay for human Specificity Protein 1 (Sp1) (AID 2282961). To be noted: HepG2 Sp1 cis-reporter transcription, actives raise or lower the signal. In outline:
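HepG2 cells transiently transfected with multiplexed cis-regulated reporter constructs, chemical exposure 24 h. Reporter mRNA quantified by RT-PCR with capillary electrophoresis; bidirectional fit relative to DMSO.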

A short description of experiment [3]: ATG_SREBP_CIS: Attagene CIS-FACTORIAL HepG2 Assay for human Sterol Regulatory Element Binding (SREBP) (AID 2282962). The note with it: HepG2 Attagene cis-factorial SREBP reporter, mRNA; actives raise or lower the signal. The procedure, abridged:
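HepG2 cells transiently transfected with multiplexed cis-promoter reporter units sensing endogenous transcription factors; reporter mRNA measured 24 h after dosing by RT-PCR, 6-FAM labeling, HpaI digestion and capillary electrophoresis. Bidirectional fit versus DMSO.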

The target of experiment [4] is Signal transducer and activator of transcription 3 (Homo sapiens) (UniProt P40763). Nature of the experiment: ATG_STAT3_CIS: Attagene CIS-FACTORIAL HepG2 Assay for human Signal Transducer and Activator of Transcription 3 (STAT3) (AID 2282963). The note with it: HepG2, Attagene cis-factorial STAT3 reporter transcription; actives raise or lower the signal. In outline: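 Transcript-level reporter assay. HepG2 transient MRTU transfection, 24 h exposure, fluorescence detection after RT-PCR and CE; DMSO baseline.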

A short description of experiment [5]: ATG_TA_CIS: Attagene CIS-FACTORIAL HepG2 Assay for human TA Basal Promoter (AID 2282964). The note with it: HepG2 Attagene CIS-factorial TA basal promoter reporter; actives raise or lower the signal. The procedure, abridged:
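Fluorescence from labelled RT-PCR reporter fragments, separated by capillary electrophoresis, gives the signal. Cells: HepG2 transiently carrying multiple reporter units, 24 h chemical dosing. Gain or loss relative to DMSO.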

The nature of experiment [6]: ATG_TCF_b_cat_CIS: Attagene CIS-FACTORIAL HepG2 Assay for human T-Cell-Factor with beta-catenin (TCF/b-cat) (AID 2282965). To be noted: HepG2 TCF/beta-catenin cis-reporter transcription, actives raise or lower the signal. The procedure, abridged:
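Using capillary electrophoresis as the read-out, labelled reporter cDNA fragments from transiently transfected HepG2 were sized and quantified. Exposure lasted 24 hours; activity in either direction was referenced to DMSO.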

Experiment [7] in a line: ATG_TAL_CIS: Attagene CIS-FACTORIAL HepG2 Assay for human TAL Basal Promoter (AID 2282966).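 Note: background control endpoint measuring basal TAL promoter reporter mRNA not a specific factor.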 To be noted: HepG2 Attagene cis-factorial TAL promoter reporter; actives raise or lower the signal. The procedure, abridged: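 In this cell-based multiplex, HepG2 liver cells bearing cis-promoter reporter constructs are dosed for 24 hours. Total RNA is reverse-transcribed and amplified, labelled fragments are sized by capillary electrophoresis, and signal changes are fitted bidirectionally versus DMSO.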

Experiment [8] is described as follows: ATG_TGFb_CIS: Attagene CIS-FACTORIAL HepG2 Assay for human Transforming Growth Factor (TGF) (AID 2282967). The note with it: HepG2 Attagene CIS TGFb reporter, mRNA transcription; actives raise or lower the signal. In outline:
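Bidirectional fitting relative to DMSO gave the endpoint. Underlying data: reporter mRNA from HepG2 cells carrying transiently transfected cis-regulated reporter constructs, harvested 24 h after dosing and analyzed by RT-PCR and capillary electrophoresis.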

The nature of experiment [9]: ATG_VDRE_CIS: Attagene CIS-FACTORIAL HepG2 Assay for human Vitamin D Receptor Element (VDRE) (AID 2282968). To be noted: HepG2 VDRE cis-reporter transcription, actives raise or lower the signal. In outline: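 RT-PCR/CE readout of reporter mRNA; HepG2, transient transfection, 24 h dosing; DMSO baseline; bidirectional analysis.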
For experiment [10], the target named is Estrogen receptor (Homo sapiens) (UniProt P03372). Nature of the experiment: ATG_ERa_TRANS: Attagene TRANS-FACTORIAL HepG2 Assay for human Estrogen Receptor alpha (ERa) (AID 2282970; active = hit-call score of the fitted dose curve at least 0.9, where 1 is the maximum). The note with it: HepG2 Attagene TRANS ERa GAL4 reporter, mRNA. In outline: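 After 24 h of compound treatment, RNA from HepG2 cells bearing transfected GAL4-UAS reporter constructs is converted to cDNA, amplified and fluorescently labelled. Capillary electrophoresis resolves the ERa-linked reporter; DMSO serves as negative control.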

Experiment [11] concerns the target X-box-binding protein 1 (Homo sapiens) (UniProt P17861). The experiment in a line: ATG_Xbp1_CIS: Attagene CIS-FACTORIAL HepG2 Assay for human X-box Binding Protein 1 (XBP1) (AID 2282972). The note with it: HepG2 XBP1 cis-element reporter, Attagene multiplex; actives raise or lower the signal. In outline: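 HepG2 cells transiently transfected with multiple cis-element reporter units report endogenous TF activity; 24 h exposure, then reporter mRNA measured by RT-PCR, 6-FAM labelling, HpaI digestion and capillary electrophoresis. Bidirectional fitting versus DMSO.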

Experiment [12] in a line: ATG_M_19_TRANS: Attagene TRANS-FACTORIAL HepG2 Assay for M19 Transcription Factor (Internal Marker) (AID 2282974; active = hit-call score of the fitted dose curve at least 0.9, where 1 is the maximum). To be noted: HepG2 Attagene TRANS-FACTORIAL M19 internal marker reporter. The procedure, abridged: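 HepG2 transiently transfected with GAL4-UAS multiplex reporter constructs, exposed 24 h; reporter RNA quantified by RT-PCR, 6-FAM labeling, HpaI digestion and capillary electrophoresis; internal background marker fitted upward versus DMSO.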

The target of experiment [13] is Glucocorticoid receptor (Homo sapiens) (UniProt P04150). Nature of the experiment: ATG_GR_TRANS: Attagene TRANS-FACTORIAL HepG2 Assay for human Glucocorticoid Receptor (GR) (AID 2282978; active = hit-call score of the fitted dose curve at least 0.9, where 1 is the maximum;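 note: activators score as hits since higher reporter transcript over DMSO is fitted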). To be noted: HepG2 Attagene TRANS GR reporter, mRNA transcription. In outline:
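HepG2 cells transiently transfected with GAL4-UAS reporter units and exogenous GR-Gal4 chimera, dosed 24 h. Reporter mRNA by RT-PCR, FAM labeling, HpaI digest and capillary electrophoresis; gain-of-signal fit versus DMSO.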

Experiment [14] addresses Nuclear receptor subfamily 1 group I member 3 (Homo sapiens) (UniProt Q14994). Nature of the experiment: ATG_CAR_TRANS: Attagene TRANS-FACTORIAL HepG2 Assay for human Constitutive Androstane Receptor (CAR) (AID 2282969; active = hit-call score of the fitted dose curve at least 0.9, where 1 is the maximum;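 note: activators raise reporter mRNA above DMSO so AC50 marks induction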). The note with it: HepG2 Attagene TRANS-FACTORIAL CAR reporter. The procedure, abridged: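 HepG2 cells transiently transfected with multiplexed GAL4-UAS reporter units expressing chimeric NR-Gal4 proteins; compound exposure 24 h. Reporter mRNA measured by RT-PCR, 6-FAM labelling, HpaI digestion and capillary electrophoresis; gain-of-signal fitted against DMSO baseline.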

Experiment [15] deals with Steroid hormone receptor ERR1 (Homo sapiens) (UniProt P11474). The experiment in a line: ATG_ERRa_TRANS: Attagene TRANS-FACTORIAL HepG2 Assay for human Estrogen-Related Receptor alpha (ERRa) (AID 2282971; active = hit-call score of the fitted dose curve at least 0.9, where 1 is the maximum). The note with it: HepG2 Attagene TRANS reporter, ERRa transactivation. The procedure, abridged: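 Transfected HepG2, 24 h dosing, ERRa-Gal4 chimera driving GAL4-UAS reporter. Readout: reporter mRNA via RT-PCR plus capillary electrophoresis (fluorescence). Positive direction vs DMSO control.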

The target of experiment [16] is Androgen receptor (Homo sapiens) (UniProt P10275). Nature of the experiment: ATG_AR_TRANS: Attagene TRANS-FACTORIAL HepG2 Assay for human Androgen Receptor (AR) (AID 2282973; active = hit-call score of the fitted dose curve at least 0.9, where 1 is the maximum). To be noted: HepG2 Attagene TRANS-FACTORIAL AR reporter transcription. The procedure, abridged:
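Readout is reporter transcript abundance, quantified by fluorescent RT-PCR products separated on capillary electrophoresis. Human HepG2 liver cells carried transiently transfected NR-Gal4 chimera plus GAL4-UAS reporter constructs and were dosed for 24 h; activity scored upward versus DMSO.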

Experiment [17] is described as follows: ATG_GAL4_TRANS: Attagene TRANS-FACTORIAL HepG2 Assay for GAL4 (Internal Marker) (AID 2282976; active = hit-call score of the fitted dose curve at least 0.9, where 1 is the maximum). The note with it: HepG2 Attagene TRANS GAL4 internal marker reporter. In outline:
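RT-PCR/capillary electrophoresis readout of reporter mRNA. HepG2, transient MRTU transfection (GAL4-UAS reporters), 24 h compound exposure. Background-control endpoint, positive direction vs DMSO baseline.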

The target of experiment [18] is Estrogen-related receptor gamma (Homo sapiens) (UniProt P62508). The experiment in a line: ATG_ERRg_TRANS: Attagene TRANS-FACTORIAL HepG2 Assay for human Estrogen-Related Receptor gamma (ERRg) (AID 2282977; active = hit-call score of the fitted dose curve at least 0.9, where 1 is the maximum;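 note: hits increase reporter signal over DMSO so potencies reflect activators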). The note with it: HepG2 Attagene TRANS reporter, ERRg transactivation. The procedure, abridged: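 Transfect HepG2 with multiple GAL4-UAS reporter transcription units; dose chemicals 24 h; isolate RNA, reverse-transcribe with oligo(dT), PCR-amplify, label with 6-FAM, digest with HpaI; size fragments by capillary electrophoresis. DMSO serves as negative control.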

Experiment [19] has as its target Bile acid receptor (Homo sapiens) (UniProt Q96RI1). The experiment in a line: ATG_FXR_TRANS: Attagene TRANS-FACTORIAL HepG2 Assay for Farnesoid X Receptor (FXR) (AID 2282979; active = hit-call score of the fitted dose curve at least 0.9, where 1 is the maximum;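 note: hits raise reporter mRNA above DMSO so AC50 marks FXR activation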). To be noted: HepG2 Attagene TRANS FXR-GAL4 reporter transcription. The procedure, abridged:
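Read-out: fluorescent reporter transcripts quantified by capillary electrophoresis after RT-PCR of total RNA. Source cells were HepG2 transiently carrying chimeric NR-GAL4 plus GAL4-UAS reporter units, dosed 24 h. Activity fitted upward relative to DMSO baseline.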

Experiment [20] can be described thus: ATG_Sox_CIS: Attagene CIS-FACTORIAL HepG2 Assay for human SRY-box transcription factor (SOX) (AID 2282960). The note with it: HepG2 Attagene cis-factorial SOX reporter, mRNA; actives raise or lower the signal. The procedure, abridged: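 HepG2 cells transiently transfected with multiple cis-regulated reporter units, then dosed for 24 h. Reporter mRNA quantified by RT-PCR, fluorescent labelling, HpaI digestion and capillary electrophoresis; bidirectional fit versus DMSO.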

Sequence of Transcription factor Sp1 (Homo sapiens) (P08047 whole entry, looked up): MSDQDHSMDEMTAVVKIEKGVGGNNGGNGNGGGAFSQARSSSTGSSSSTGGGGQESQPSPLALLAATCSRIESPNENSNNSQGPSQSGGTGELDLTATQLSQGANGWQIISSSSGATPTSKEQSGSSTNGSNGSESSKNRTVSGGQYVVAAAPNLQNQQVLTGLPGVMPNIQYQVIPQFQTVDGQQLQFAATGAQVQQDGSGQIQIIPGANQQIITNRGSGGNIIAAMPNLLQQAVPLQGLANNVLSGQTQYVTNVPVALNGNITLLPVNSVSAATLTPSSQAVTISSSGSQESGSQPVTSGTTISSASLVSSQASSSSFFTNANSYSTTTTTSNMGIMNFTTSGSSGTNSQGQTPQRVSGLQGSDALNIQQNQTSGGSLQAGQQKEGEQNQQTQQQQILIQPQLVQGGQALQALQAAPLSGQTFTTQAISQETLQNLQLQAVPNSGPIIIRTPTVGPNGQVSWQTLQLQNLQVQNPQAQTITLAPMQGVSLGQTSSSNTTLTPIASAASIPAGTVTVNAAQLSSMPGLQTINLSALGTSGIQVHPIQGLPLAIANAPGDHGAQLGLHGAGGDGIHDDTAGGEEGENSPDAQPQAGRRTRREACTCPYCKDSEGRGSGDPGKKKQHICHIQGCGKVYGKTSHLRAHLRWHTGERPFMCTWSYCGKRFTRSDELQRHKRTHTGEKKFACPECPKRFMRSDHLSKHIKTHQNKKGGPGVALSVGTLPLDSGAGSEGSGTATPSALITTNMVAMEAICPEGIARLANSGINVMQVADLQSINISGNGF
Sequence of Glucocorticoid receptor (Homo sapiens) (P04150 whole entry, looked up, the tested form may be a part): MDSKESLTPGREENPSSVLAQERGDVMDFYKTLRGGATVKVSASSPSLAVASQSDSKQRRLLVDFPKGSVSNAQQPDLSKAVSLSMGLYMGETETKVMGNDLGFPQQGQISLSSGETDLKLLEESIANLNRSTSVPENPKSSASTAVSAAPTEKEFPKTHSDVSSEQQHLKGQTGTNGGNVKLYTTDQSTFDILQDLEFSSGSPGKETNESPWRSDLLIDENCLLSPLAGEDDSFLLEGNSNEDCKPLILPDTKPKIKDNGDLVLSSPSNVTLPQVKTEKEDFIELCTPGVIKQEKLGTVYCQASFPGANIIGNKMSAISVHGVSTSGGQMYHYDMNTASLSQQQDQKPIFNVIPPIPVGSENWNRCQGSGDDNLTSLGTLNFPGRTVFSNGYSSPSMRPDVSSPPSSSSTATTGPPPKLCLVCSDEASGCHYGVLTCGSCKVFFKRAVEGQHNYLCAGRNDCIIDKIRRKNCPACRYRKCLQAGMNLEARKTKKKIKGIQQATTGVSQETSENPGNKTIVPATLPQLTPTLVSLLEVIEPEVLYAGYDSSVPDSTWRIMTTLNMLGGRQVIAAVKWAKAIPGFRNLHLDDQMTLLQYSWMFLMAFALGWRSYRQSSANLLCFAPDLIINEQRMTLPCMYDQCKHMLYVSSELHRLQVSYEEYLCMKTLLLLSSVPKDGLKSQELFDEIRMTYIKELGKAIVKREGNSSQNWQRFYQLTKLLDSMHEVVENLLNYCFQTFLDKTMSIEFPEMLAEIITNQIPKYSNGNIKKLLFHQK
Sequence of Estrogen receptor (Homo sapiens) (P03372 whole entry, looked up, the tested form may be a part): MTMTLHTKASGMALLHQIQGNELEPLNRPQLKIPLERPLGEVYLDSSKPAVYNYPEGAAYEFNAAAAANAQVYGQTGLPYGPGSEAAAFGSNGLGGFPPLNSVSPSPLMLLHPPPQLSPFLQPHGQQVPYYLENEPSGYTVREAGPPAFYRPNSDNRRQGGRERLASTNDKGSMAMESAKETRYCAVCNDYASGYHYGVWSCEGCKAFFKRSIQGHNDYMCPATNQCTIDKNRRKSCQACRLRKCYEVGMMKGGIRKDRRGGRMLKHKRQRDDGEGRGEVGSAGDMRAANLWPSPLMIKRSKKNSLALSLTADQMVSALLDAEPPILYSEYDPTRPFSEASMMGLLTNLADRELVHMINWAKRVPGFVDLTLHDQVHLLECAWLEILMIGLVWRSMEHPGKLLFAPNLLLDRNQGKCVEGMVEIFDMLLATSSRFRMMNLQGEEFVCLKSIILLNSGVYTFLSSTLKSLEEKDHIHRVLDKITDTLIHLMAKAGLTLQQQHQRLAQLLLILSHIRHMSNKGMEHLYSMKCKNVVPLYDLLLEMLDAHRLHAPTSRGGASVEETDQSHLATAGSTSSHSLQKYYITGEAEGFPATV
Sequence of Nuclear receptor subfamily 1 group I member 3 (Homo sapiens) (Q14994 whole entry, looked up, the tested form may be a part): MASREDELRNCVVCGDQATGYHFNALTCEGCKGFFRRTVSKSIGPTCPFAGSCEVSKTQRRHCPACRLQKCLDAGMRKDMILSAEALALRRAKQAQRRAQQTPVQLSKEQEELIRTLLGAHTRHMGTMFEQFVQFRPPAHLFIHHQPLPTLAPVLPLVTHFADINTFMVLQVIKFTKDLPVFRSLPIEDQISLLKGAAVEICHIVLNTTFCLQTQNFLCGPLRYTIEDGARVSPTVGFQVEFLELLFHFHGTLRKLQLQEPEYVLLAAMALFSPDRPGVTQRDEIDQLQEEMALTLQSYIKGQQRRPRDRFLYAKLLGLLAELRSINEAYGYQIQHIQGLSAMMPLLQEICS
Sequence of X-box-binding protein 1 (Homo sapiens) (P17861 whole entry, looked up): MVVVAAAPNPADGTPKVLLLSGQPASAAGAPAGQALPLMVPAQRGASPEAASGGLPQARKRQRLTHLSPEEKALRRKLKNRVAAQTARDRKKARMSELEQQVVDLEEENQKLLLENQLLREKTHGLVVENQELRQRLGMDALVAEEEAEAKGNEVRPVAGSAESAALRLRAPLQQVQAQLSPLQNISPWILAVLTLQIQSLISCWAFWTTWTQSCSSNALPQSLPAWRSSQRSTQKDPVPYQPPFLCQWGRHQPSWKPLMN
Sequence of Signal transducer and activator of transcription 3 (Homo sapiens) (P40763 whole entry, looked up): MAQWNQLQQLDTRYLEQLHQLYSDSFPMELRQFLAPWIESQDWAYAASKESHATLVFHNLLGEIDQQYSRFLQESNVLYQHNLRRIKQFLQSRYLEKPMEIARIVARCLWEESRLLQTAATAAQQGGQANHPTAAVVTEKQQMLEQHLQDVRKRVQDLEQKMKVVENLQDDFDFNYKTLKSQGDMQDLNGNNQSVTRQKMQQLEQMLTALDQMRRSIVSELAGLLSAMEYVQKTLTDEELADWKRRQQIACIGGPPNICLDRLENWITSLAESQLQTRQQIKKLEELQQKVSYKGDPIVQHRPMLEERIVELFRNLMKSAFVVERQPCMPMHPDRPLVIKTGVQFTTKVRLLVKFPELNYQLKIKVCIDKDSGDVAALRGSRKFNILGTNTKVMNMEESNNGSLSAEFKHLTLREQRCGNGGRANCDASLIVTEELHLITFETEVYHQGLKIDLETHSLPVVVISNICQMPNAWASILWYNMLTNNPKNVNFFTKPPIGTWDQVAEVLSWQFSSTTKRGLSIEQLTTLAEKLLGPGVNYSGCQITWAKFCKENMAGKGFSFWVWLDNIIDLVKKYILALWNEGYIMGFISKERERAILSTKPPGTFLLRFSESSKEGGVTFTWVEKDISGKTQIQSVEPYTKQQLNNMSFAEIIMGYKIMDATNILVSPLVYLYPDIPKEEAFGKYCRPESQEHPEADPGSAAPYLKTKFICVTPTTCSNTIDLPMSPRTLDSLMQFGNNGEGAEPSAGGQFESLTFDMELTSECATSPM
Sequence of Estrogen-related receptor gamma (Homo sapiens) (P62508 whole entry, looked up, the tested form may be a part): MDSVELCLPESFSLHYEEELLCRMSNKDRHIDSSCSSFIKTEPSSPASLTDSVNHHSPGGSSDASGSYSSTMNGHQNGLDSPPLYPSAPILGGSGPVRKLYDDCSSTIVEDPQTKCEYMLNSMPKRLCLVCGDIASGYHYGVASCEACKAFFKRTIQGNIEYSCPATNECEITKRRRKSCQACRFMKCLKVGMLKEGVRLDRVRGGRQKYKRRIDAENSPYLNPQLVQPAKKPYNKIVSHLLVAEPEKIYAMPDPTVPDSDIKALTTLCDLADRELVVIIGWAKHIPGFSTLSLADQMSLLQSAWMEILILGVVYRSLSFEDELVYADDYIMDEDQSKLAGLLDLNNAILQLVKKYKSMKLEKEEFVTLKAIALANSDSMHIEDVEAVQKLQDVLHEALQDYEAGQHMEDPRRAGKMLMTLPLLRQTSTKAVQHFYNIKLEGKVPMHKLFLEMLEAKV
Sequence of Bile acid receptor (Homo sapiens) (Q96RI1 whole entry, looked up, the tested form may be a part): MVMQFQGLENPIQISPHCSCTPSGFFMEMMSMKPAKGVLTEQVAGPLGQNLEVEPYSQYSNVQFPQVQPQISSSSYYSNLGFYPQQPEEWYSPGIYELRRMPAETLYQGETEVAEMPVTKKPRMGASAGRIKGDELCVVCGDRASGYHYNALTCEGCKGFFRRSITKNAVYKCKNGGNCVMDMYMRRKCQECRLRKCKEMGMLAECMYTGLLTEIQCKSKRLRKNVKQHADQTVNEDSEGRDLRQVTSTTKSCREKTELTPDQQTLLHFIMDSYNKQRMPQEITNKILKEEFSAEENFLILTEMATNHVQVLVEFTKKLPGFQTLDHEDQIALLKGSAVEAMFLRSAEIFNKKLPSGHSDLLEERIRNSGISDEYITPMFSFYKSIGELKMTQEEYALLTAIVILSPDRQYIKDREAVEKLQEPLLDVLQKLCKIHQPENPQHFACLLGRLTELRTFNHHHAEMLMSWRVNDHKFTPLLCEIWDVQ
Sequence of Steroid hormone receptor ERR1 (Homo sapiens) (P11474 whole entry, looked up, the tested form may be a part): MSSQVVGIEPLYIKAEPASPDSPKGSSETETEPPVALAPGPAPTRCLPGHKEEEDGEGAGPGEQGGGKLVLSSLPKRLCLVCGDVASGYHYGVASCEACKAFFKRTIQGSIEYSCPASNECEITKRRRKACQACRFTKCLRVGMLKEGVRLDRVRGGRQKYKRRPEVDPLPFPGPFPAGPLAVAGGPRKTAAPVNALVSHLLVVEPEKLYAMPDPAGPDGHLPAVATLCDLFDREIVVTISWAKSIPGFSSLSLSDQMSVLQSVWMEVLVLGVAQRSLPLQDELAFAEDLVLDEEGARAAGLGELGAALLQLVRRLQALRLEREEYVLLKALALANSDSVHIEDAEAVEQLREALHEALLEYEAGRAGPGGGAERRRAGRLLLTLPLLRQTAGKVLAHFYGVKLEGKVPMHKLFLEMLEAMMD

Take `CCCCCCCCCCCCCl`: the compound was classed as inactive in experiment [1], in experiment [2], in experiment [3], in [4], in [5] and in [6]. The outcome in experiment [7], in experiment [8], in experiment [9], in [10], in experiment [11] and in experiment [12] was inactive. The result in [13] was inactive.
With `Cc1ccc(OP(=O)(Oc2ccc(C)cc2C)Oc2ccc(C)cc2C)c(C)c1`, the call in [1], in experiment [3], in experiment [4], in [5], in experiment [6] and in experiment [7] was inactive. Also, the compound was classed as inactive in experiment [8], in experiment [14], in [10], in experiment [15], in experiment [11] and in experiment [16]. The compound was classed as inactive in experiment [12], in experiment [17], in experiment [18], in [13] and in experiment [19]. Besides, the concentration at half-maximal activity (AC50) is 26.2 µM (active) in [2] and 0.534 µM (active) in experiment [9].
Regarding `CCOP(=S)(OCC)Oc1ccc(Cl)cc1Cl`, the result in [1], in experiment [2], in experiment [3], in experiment [4], in experiment [5] and in experiment [6] was inactive. The compound was called inactive in experiment [7], in [8], in experiment [14] and in experiment [11]. The AC50 in experiment [9] was 13.9 µM (active); in experiment [10], 7.91 µM (active).
Consider `CN(C)c1ccc(N=O)cc1`, for which the outcome in experiment [1], in experiment [20], in [2], in experiment [3], in [4] and in [5] was inactive. Further, the result in experiment [7], in [8], in experiment [9], in experiment [14], in experiment [15] and in [11] was inactive. Also, the outcome in experiment [18], in experiment [13] and in experiment [19] was inactive.

As a reminder, the AC50 is the concentration at which the activity in the assay is half-maximal.
